Test results as given in PubChem BioAssay AID2599 (Sanford-Burnham Center for Chemical Genomics, 2010).
Hit rate of the full screen: of about 330,000 compounds, about 5,800 (1.8%) were called active. The sample as a whole holds a higher share of actives than the screen did. A number with no mark means an inactive call.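 The calls were made as follows: active = inhibition above about 50% at the single tested dose (limit read from the data); inactive = the rest.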

molecular target: Sentrin-specific protease 6 (Homo sapiens) (UniProt Q9GZR1); assay: inhibition of human SENP6 catalytic domain – biochemical, luminescence, uHTS, primary screen (AID 2599); conditions: Recombinant SENP6 catalytic domain, aminoluciferin luminescence; at 10 µM; hits give high values;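 also: plate controls were DMSO wells with enzyme for no effect and DMSO wells lacking enzyme for full effect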
Sequence (Q9GZR1 628-1112 limits assumed): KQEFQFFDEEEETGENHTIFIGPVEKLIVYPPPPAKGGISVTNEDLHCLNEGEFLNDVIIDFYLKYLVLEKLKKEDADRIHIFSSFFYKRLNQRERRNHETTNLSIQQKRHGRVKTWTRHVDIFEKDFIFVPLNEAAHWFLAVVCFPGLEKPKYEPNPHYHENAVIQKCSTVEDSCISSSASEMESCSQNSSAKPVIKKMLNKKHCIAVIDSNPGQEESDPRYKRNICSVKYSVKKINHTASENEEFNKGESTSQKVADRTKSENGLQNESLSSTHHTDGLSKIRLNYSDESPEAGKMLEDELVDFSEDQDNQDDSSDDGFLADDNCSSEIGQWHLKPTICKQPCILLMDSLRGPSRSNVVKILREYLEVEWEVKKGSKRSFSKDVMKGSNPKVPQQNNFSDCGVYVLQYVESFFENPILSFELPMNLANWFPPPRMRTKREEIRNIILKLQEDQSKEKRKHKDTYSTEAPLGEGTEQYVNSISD

| SMILES | inhibition |
| --- | --- |
| Cc1ccc(NC(=O)CS(=O)CC(=O)N(c2ccccc2)C(C)C(=O)NC2CCCC2)cc1 (stereo unspecified) | -5.91% |
| CCC(CO)Oc1cc(NC(=O)c2ccc(Cl)cc2)c2ncn(C(C)C)c2c1 (stereo unspecified) | -20.3% |
| CCn1c(SCC(=O)Nc2cccc(F)c2)nnc1-c1cc2cc(Br)ccc2o1 | -0.574% |
| COc1cc(/C=C(\C#N)c2nc3c(s2)CC(C)CC3)ccc1O (stereo unspecified) | 8.39% |
| Cc1ccc(-n2nc3ccc(NC(=O)/C=C/c4ccco4)cc3n2)cc1C | 10.8% |
| Cc1ccc(/C=C(\C#N)C(=O)Nc2cccc3ncccc23)o1 | -57.2% |
| Cc1cc(NC(=O)CN2C(=O)NC(CC(C)C)C2=O)no1 (stereo unspecified) | -8.76% |
| COC(=O)c1ccccc1NC(=O)C1CCN(S(=O)(=O)c2cc(OC)ccc2OC)CC1 | -0.874% |
| COCCNC(=O)CCCN1C(=O)c2ccccc2Sc2ncccc21 | -28.9% |
| N=c1c2c3c(sc2nc2n1CCCCC2)CCCC3 | 64.2% (active) |
| c1ccc(-c2cc(-c3ccccc3)[nH]n2)cc1 | 59.9% (active) |
| O=C(NNS(=O)(=O)c1ccccc1C(F)(F)F)c1cc2ncc(C(F)(F)F)cc2s1 | 4.2% |
| O=C(c1cccc(F)c1)N1CCN(c2ccc([N+](=O)[O-])c3cccnc23)CC1 | 13.7% |
| CC1=CC(=C(C#N)c2nc3ccccc3s2)C=C(C)N1c1ccc(F)cc1F | 63.9% (active) |
| N/C(=N\OC(=O)CCC1CCCCC1)c1ccccn1 | 87.4% (active) |
| CCN1CCN(c2nc(Nc3cccc(F)c3)nc(N)c2[N+](=O)[O-])CC1 | -5.24% |
| COc1ccc(-c2cn3ccc(C)cc3n2)cc1 | -9.63% |
| Cc1ccnc(N2C(=O)c3ccc([N+](=O)[O-])cc3C2=O)c1 | -9.97% |
| CC(=O)Nc1ccc(S(=O)(=O)Nc2nc3n(n2)C(c2ccccc2)CC(=O)N3)cc1 (stereo unspecified) | -18.6% |
| C=CCOc1ccc(/C=C2\SC(=S)N(CCC(=O)O)C2=O)cc1 | 100% (active) |
| O=C(COC(=O)c1ccncc1)c1ccccc1 | -26.7% |
| COc1cc(C(=O)NCc2ccc3c(c2)cc(C)n3C)cc(OC)c1OC | 1.27% |
| O=C(c1ccccc1)N1N=C(c2ccccc2O)CC1c1ccc(Br)cc1 (stereo unspecified) | -41.6% |
| CN(C)CCCNC(=O)c1cc(C(=O)Cc2ccc(Cl)cc2)c[nH]1 | -9.62% |

| SMILES | inhibition |
| --- | --- |
| CCOC(=O)c1ccc(Nc2cc(C)nc3nc(C)nn23)cc1 | 3.17% |
| CSc1nnc2ccc(-c3ccc(C)cc3)nn12 | -11.1% |
| Cn1cccc1C(=O)NC(=O)COC(=O)Cc1coc2ccc3ccccc3c12 | -4.09% |
| O=c1[nH]c(CCl)nc2cc(-c3ccc(Cl)cc3)sc12 | 94.6% (active) |
| CCCCN1C(N)=NC[C@@H]1CC1CCCCC1 | -9.84% |
| O=C(NCCCn1ccnc1)c1cc(-c2ccccc2)on1 | 13.4% |
| COc1ccc(C(CNC(=O)c2cc3c(s2)CCCC3)N2CCOCC2)cc1 (stereo unspecified) | 3.85% |
| c1ccc(-c2noc(-c3cccs3)n2)nc1 | 92% (active) |
| CCCc1ccc(-c2c(C)sc(NC(=O)c3ccnn3C)c2C#N)cc1 | -0.479% |
| COc1cccc(-c2nnc(SCCOc3ccc4c(C)cc(=O)oc4c3)o2)c1 | -18.6% |
| Nc1ccccc1/C=N\N=C/c1ccccc1N | 60.6% (active) |
| CC(C)(CNC(=O)c1ccc(Cl)c(S(=O)(=O)N2CCc3ccccc3C2)c1)N1CCOCC1 | -0.183% |
| CN(CC(=O)Nc1ccc(Cl)cc1)C(=O)CNC(=O)c1ccc2ccccc2c1 | 64.9% (active) |
| CCc1ccc(CN(C)C(=O)C2CCC(=O)N(Cc3cccc(OC)c3)C2)nc1 (stereo unspecified) | -7.64% |
| COc1ccc(NC(=O)C2CCC(CNC(=O)[C@@H]3Cc4ccccc4CN3)CC2)cc1 (stereo partly specified) | -1.01% |
| CCCc1ccc(OCc2ccc(C(=O)N/N=C/c3cccc([N+](=O)[O-])c3)o2)c(OC)c1 | -3.27% |
| CCn1nnnc1SCC(=O)c1ccc(C)cc1C | 16% |
| CC1(C)OC(=O)C(=CNC(CO)C(=O)O)C(=O)O1 (stereo unspecified) | -15.5% |
| COC(=O)c1ccc(/C=C/c2c(-c3ccc(OC)cc3)sc3ccccc23)cc1 | 17.2% |
| Cc1cccc(-n2c(C)cc(/C=N\NC(=O)c3cccs3)c2C)c1 | -11.3% |
| COc1ccc(-c2cn3cccnc3n2)cc1 | -11.4% |
| O=C(NN=Cc1ccc(N2CCOCC2)cc1)c1cc2ccccc2cc1O | -12.9% |
| COc1cc(/C=C/C(=O)OCC(=O)NC(=O)NCc2ccccc2)ccc1OCC#N | -0.36% |
| O=C(Nc1nnc(CCOCCOCCc2nnc(NC(=O)c3ccco3)s2)s1)c1ccco1 | 14.7% |

| SMILES | inhibition |
| --- | --- |
| Cc1cccc(OCCC(=O)Nc2ccccc2C(N)=O)c1 | -32.4% |
| Cc1cc(Nc2cccc(C)c2C)n2ncnc2n1 | -7.33% |
| Nc1c(C(=O)OCC(=O)Nc2ccc(OC(F)F)cc2)[nH]c(=O)[nH]c1=O | 4.9% |
| COc1ccc(N(Cc2ccccc2)S(=O)(=O)c2cccc(C(=O)O)c2)cc1 | -6.92% |
| COc1ccc2oc(=O)cc(CN3CCOCC3)c2c1 | -0.296% |
| CC(C)(C)c1cc(C(=O)N/N=C/c2ccc([N+](=O)[O-])s2)n[nH]1 | 35.9% |
| O=C(COc1ccc(NC(=O)c2ccccc2[N+](=O)[O-])cc1)c1ccc(F)cc1 | -17.5% |
| O=C(/C=C/c1ccc2c(c1)OCO2)NCc1ccc(F)cc1 | 1.24% |
| O=C(c1ccco1)N1CCN(C(=O)c2cc(-c3ccccc3F)no2)CC1 | 4.97% |
| Cc1ccccc1C(=O)N1CCN(c2ccc(NC(=O)c3cccs3)cc2)CC1 | -5.79% |
| O=C(Oc1ccc(-c2nc(-c3ccccn3)no2)cc1)c1ccccc1 | 97.9% (active) |
| CC(C)c1nc(SCC(=O)NC(=O)NC(C)(C)C)n[nH]1 | -25.6% |
| CN(C(=O)CSc1nncc2ccccc12)C1CCCCC1 | -34.7% |
| C=CCC1(C#N)C(=S)NC(C)=C(C(=O)OCC)C1c1ccccc1 (stereo unspecified) | -0.11% |
| COc1cc2c3c(c1)/C(=C1/SC(=S)NC1=O)C(=O)N3C(C)(C)C=C2C | 24.2% |
| S=C(Nc1cccc(Br)c1)N1CCn2cccc2C1c1cccnc1 (stereo unspecified) | -5.73% |
| CN1C(=O)/C(=N/OC(=O)c2ccccc2Br)c2ccccc21 | 20.2% |
| CCCCCCCCCOC1OC(CO)C(O)C(O)C1NC(C)=O (stereo unspecified) | -4.5% |
| CCCOc1ccc(C(=O)NCCc2ccccc2)cc1 | 76.4% (active) |
| COc1cccc(C(=O)Nc2nc3ccc(S(C)(=O)=O)cc3s2)c1 | 89.1% (active) |
| Cc1ccc(NC(=O)c2ccn(C(=O)Nc3ccccc3)n2)c(C)c1 | 8.66% |
| Cc1ccn2cc(-c3nonc3C)cc2c1 | 53.2% (active) |
| COc1ccc(/C=C2\SC(=O)N(CCC(=O)NC3CCS(=O)(=O)C3)C2=O)cc1 (stereo unspecified) | 12.7% |
| COC(=O)c1cccc(C(=O)N2CCCC(Nc3ccc4c(c3)OCCO4)C2)c1 (stereo unspecified) | 8.68% |

| SMILES | inhibition |
| --- | --- |
| O=C(/C=C/Sc1ncn[nH]1)c1ccc(Cl)cc1 | -14.2% |
| COc1ccc(/C=C/c2noc(-c3ccccc3OC(C)=O)n2)cc1 | 89.4% (active) |
| COc1cccc(-c2ccc3c(c2)S(=O)(=O)c2cccc(C(=O)O)c2C3=O)c1OC | -1.89% |
| COc1ccc(Br)cc1C(=O)NC(=S)Nc1cc(-c2nc3ccccc3[nH]2)ccc1C | 6.04% |
| O=C(O)c1ccc(N=NN2CCOCC2)cc1 | 17.8% |
| COc1ccc(NS(=O)(=O)c2cc(C(=O)Nc3ccccc3C(=O)O)ccc2C)cc1 | -2.27% |
| CN(CC(=O)Nc1ccc(Cl)cc1)CC(=O)Nc1cccc2ccccc12 | -2.99% |
| Cc1cccc(C)c1Nc1nnc(SCC(=O)Nc2sccc2C#N)s1 | 22.6% |
| Cc1c(Cl)c([N+](=O)[O-])nn1CC(=O)NCC1CCCO1 (stereo unspecified) | -2.16% |
| CC(=O)N1C(C)c2ccccc2C(C)(C)CC12CCCCC2 (stereo unspecified) | 5.42% |
| COC(=O)Cc1ccc(N(Cc2ccccc2F)S(=O)(=O)c2ccc(Br)cc2)cc1 | -6.45% |
| N=c1oc2ccccc2cc1C(=O)N/N=C/c1ccccc1 | 89.2% (active) |
| O=C(Nc1nnc(C2CC2)s1)c1ccccn1 | 69.2% (active) |
| CC(C)CNC(=O)c1cc(-c2ccc(Br)cc2)on1 | -1.36% |
| O=C(N/N=C/c1ccc([N+](=O)[O-])cc1)C(=O)N1CCCC1 | -54.5% |
| C=CCN(c1ccc(C(=O)Nc2cc(C)cc(C)c2)cc1)S(C)(=O)=O | 7.58% |
| COc1ccc(Nc2nc(-c3ccccc3)cs2)cc1 | 88.5% (active) |
| OC(c1nnc(-c2ccccc2)o1)c1cccs1 (stereo unspecified) | -10.9% |
| COc1ccc(C(=O)NCC(=O)N/N=C/c2ccc([N+](=O)[O-])s2)cc1OC | 48.9% |
| O=C1CC(c2ccccc2)=NN1c1ccc([N+](=O)[O-])cc1 | 75.3% (active) |
| Cc1ccc(SC(CC(=O)c2ccc(C(C)(C)C)cc2)C(=O)O)cc1 (stereo unspecified) | -11.7% |
| Cc1ccccc1C(=O)Nc1ccc(N2CCCCCC2)cc1 | 72.7% (active) |
| COc1ccc(CNC(=O)COC(=O)c2c(C)nn(-c3ccccc3)c2C)cc1OC | -8.11% |
| Cc1ccc(S(=O)(=O)N2CCOCC2)cc1C(=O)OC1CCCCC1=O (stereo unspecified) | 7.83% |
